Test results as given in the supplement of paper PMC10338343.
± gives the standard deviation.

Key:
[1] = tested on: MILI (PIWIL2) piRISC loaded with piRNA #1 (26 nt); test: pre-steady-state target cleavage rate (min^-1); guide: piRNA #1 5'p-UGAGGUAGUAGGUUGUAUAGUAUCCA; higher = faster piRNA-guided slicing of the target; details: auxiliary factor: 500 nM mouse GTSF1;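 further: 1 nM active piRISC with 0.1 nM target library at 33 °C single turnover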
Procedure, shortened: (§1)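 The pre-steady-state cleavage rate was derived from a burst-and-steady-state fit of Cleave-'n-Seq data. For these assays, 1 nM active affinity-purified piRISC loaded with a single synthetic guide was mixed with […] a transcribed, DNA-blocked target RNA library in HEPES–potassium acetate buffer at 33 °C, with or without 500 nM GTSF1 partner protein, for 0–8 or 0–960 min. Sequencing counts of uncleaved targets were normalised to depth and to weakly complementary targets, and k3 was capped at 0.0001 min^-1 after three trials were pooled.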

[2] = tested on: EfPiwi piRISC loaded with piRNA #1 (26 nt); test: pre-steady-state target cleavage rate (min^-1); auxiliary factor: 500 nM Ephydatia muelleri Gtsf1; guide: piRNA #1 5'p-UGAGGUAGUAGGUUGUAUAGUAUCCA; MIWI and MILI are mouse PIWI proteins and EfPiwi is from a freshwater sponge; tags in brackets are library labels; higher = faster piRNA-guided slicing of the target
Procedure, shortened: as §1

| Sequence | pre-steady-state target cleavage rate [1] | pre-steady-state target cleavage rate [2] |
| --- | --- | --- |
| GGAGACCUAACUAUACAACCUACUACUUCA | 0.084 ± 0.02 | 0.00438 ± 0.0028 |
| GGAGACCUAACUAUACAACCUACUACUCUCA | 0.208 ± 0.028 | 0.00491 ± 0.0044 |
| GGAGACCUAACUUUACAACCUAGUACCUCA | 0.0141 ± 0.0091 | 0.00417 ± 0.0038 |
| GGAGACCUAACUAUACAACCUAUUACCUCA | 0.0965 ± 0.018 | 0.00738 ± 0.0043 |
| GGAGACGAUACUAUACAUCGUACUACCUCA | 0.0496 ± 0.0064 | 0.00254 ± 0.0012 |
| GGAGUGGCUACUAUACAACCUACUACCUCA | 0.19 ± 0.012 | 0.0198 ± 0.0079 |
| GGAGACCUUACAAUACAUCCUACUACCUCA | 0.232 ± 0.021 | 0.00553 ± 0.004 |
| GGAGACGAUAGAUUACAACCUACUACCUCA | 0.0557 ± 0.011 | 0.00662 ± 0.0047 |
| GGAGUGGAUACCAUACAACCUACUACCUCA | 0.231 ± 0.02 | 0.157 ± 0.051 |
| GGAGUGGUUACUAUACAACCUACUACCUCA | 0.186 ± 0.0089 | 0.00957 ± 0.004 |
| GGAGACCUUACUAUACAACCUACUAGCUCA | 0.145 ± 0.02 | 0.00255 ± 0.0017 |
| GGAGACGAUACUAUACAACCUUCAACCUCA | 0.00736 ± 0.0019 | 0.00247 ± 0.0013 |
| GGAGACGAUUCUAUACAACCUACUACCUCA | 0.209 ± 0.013 | 0.0774 ± 0.03 |
| GGAGACCAUACUAUACAACCUCACUACCUCA | 0.00609 ± 0.0028 | 0.0127 ± 0.0078 |
| GGAGACCAUAGCUAUACAACCUACUACCUCA | 0.121 ± 0.014 | 0.0108 ± 0.0051 |
| GGAGACGAUACUAUACAACCUACUAGCACA | 0.00848 ± 0.0055 | 0.00326 ± 0.0016 |
| GGAGACCAUACUAUACAACCUACUUCGUCA | 0.112 ± 0.029 | 0.00491 ± 0.0039 |
| GGAGUGGUUACUAUACAACCUACUUCCUCA | 0.0036 ± 0.002 | 0.0027 ± 0.0013 |
| GGAGACGAUACUAUAGAACCUACUACGUCA | 0.0644 ± 0.013 | 0.002 ± 0.0014 |
| GGAGUGGAUAUUAUACAACCUACUACCUCA | 0.178 ± 0.0094 | 0.00879 ± 0.0043 |
| GGAGACCUAACUCAUACAACCUACUACCUCA | 0.0742 ± 0.033 | 0.0159 ± 0.0089 |
| GGAGACCAUACUAUACAACCUACAACCUCA | 0.189 ± 0.024 | 0.00489 ± 0.0019 |
| GGAGACGAUACUAUACUAGCUACUACCUCA | 0.198 ± 0.011 | 0.00469 ± 0.0025 |
| GGAGAGGAUACUAUUCAACCAACUACCUCA | 0.00614 ± 0.0021 | 0.00354 ± 0.0021 |
| GGAGUGGAUACUGUACAACCUACUACCUCA | 0.178 ± 0.0077 | 0.109 ± 0.039 |
| GGAGACCAUACUAUACAACCUACUACGUGA | 0.115 ± 0.024 | 0.0051 ± 0.0028 |
| GGAGACCUAUGAAUACAACCUACUACCUCA [g2:g18:cont:t1A] | 0.00878 ± 0.0033 | 0.00706 ± 0.0032 |

| Sequence | pre-steady-state target cleavage rate [1] | pre-steady-state target cleavage rate [2] |
| --- | --- | --- |
| GGAGUGGAAACUAUACAACGUACUACCUCA | 0.0251 ± 0.0048 | 0.00364 ± 0.0017 |
| GGAGACGAUAUAUACAACCUACUACCUCA | 0.154 ± 0.011 | 0.00621 ± 0.0041 |
| GGAGACCUUACUACUACAACCUACUACCUCA | 0.107 ± 0.011 | 0.00852 ± 0.0036 |
| GGAGAGGAUACAAUACAACCUACUACCUGA | 0.0513 ± 0.0087 | 0.0036 ± 0.0016 |
| GGAGUGGAUACUAUACAACCUACUCACCUCA | 0.166 ± 0.02 | 0.00247 ± 0.0014 |
| GGAGACCUAACUAUGCAACCUACUACCUCA | 0.12 ± 0.013 | 0.00447 ± 0.0039 |
| GGAGUGGAUACUAUACAACCUACUAUCUCA | 0.137 ± 0.011 | 0.0684 ± 0.026 |
| GGAGUGGAUAAUAUACAACCUACUACCUCA | 0.168 ± 0.011 | 0.0105 ± 0.0047 |
| GGAGUGGAUACUAUACAACGUACUACCUGA | 0.0131 ± 0.0034 | 0.00457 ± 0.0015 |
| GGAGUGGAUUCUAUACAACCUUCUACCUCA | 0.00777 ± 0.0028 | 0.00415 ± 0.0028 |
| GGAGACGAUACUAUACAACCUGACUACCUCA | 0.00401 ± 0.0024 | 0.00426 ± 0.0019 |
| GGAGACCAUACCUAUACAACCUACUACCUCA | 0.152 ± 0.034 | 0.0273 ± 0.011 |
| GGAGUGGAUACUAUCAACCUACUACCUCA | 0.186 ± 0.0098 | 0.0872 ± 0.035 |
| GGAGACCUUACUAUACAACCUACUACCCCA | 0.142 ± 0.021 | 0.00566 ± 0.0032 |
| GGAGUGGAUACUAUACAACCUACUACCUGCA | 0.109 ± 0.012 | 0.00841 ± 0.0028 |
| GGAGUCGAAACUAUACAACCUACUACCUCA | 0.18 ± 0.019 | 0.0604 ± 0.021 |
| GGAGUGGAUACUAUACAACCUACUACCUCU [g2:g26:cont:t1U] | 0.231 ± 0.019 | 1.05 ± 0.27 |
| GGAGAGGAUACAAUACAACCUACUACCACA | 0.146 ± 0.015 | 0.00265 ± 0.0022 |
| GGAGUGGAUACAAUACAACCUUCUACCUCA | 0.0111 ± 0.0024 | 0.00456 ± 0.0022 |
| GGAGACCAUACUAUACAACCUACUAGCUCA | 0.137 ± 0.025 | 0.00491 ± 0.0023 |
| GGAGACCUUUCUAUACAACCUACUACCUGA | 0.0728 ± 0.013 | 0.0049 ± 0.0044 |
| GGAGUGGAUACUAUACAACCUACUACCGUCA | 0.0282 ± 0.006 | 0.00748 ± 0.0027 |
| GGAGACCUAACUAUACAACGUACUACGUCA | 0.00454 ± 0.0043 | 0.00291 ± 0.0026 |
| GGAGACCAUACUAUACAACCUACUAACUCA | 0.0993 ± 0.021 | 0.00957 ± 0.0048 |
| GGAGACGAUACUAUUCAACCUACUAGCUCA | 0.0651 ± 0.01 | 0.0042 ± 0.002 |
| GGAGAGGAUACUAAACAACCUUCUACCUCA | 0.0108 ± 0.0026 | 0.00394 ± 0.0023 |
| GGAGACGAUACUAUACAUCCUUCUACCUCA | 0.0277 ± 0.0037 | 0.00356 ± 0.0021 |
